Test results: PubChem BioAssay (NCATS)
Results filed as inconclusive are left out. Activity calls are given as the source filed them. Calls follow the shape of the dose curve; as a rule, active = well fitted inhibition curve with a large enough effect; inconclusive = small, poorly fitted or top-dose-only effect; inactive = flat fitted curve, though single readings scatter.

Columns and labels:
Test in all cases: qHTS profiling for inhibitors of Plasmodium falciparum proliferation (AID 504749); also: nearly all actives have a fitted effect of over 60% in size
Settings in all cases: P. falciparum in erythrocytes, SYBR Green DNA, 72 h; series mostly up to 28.7 µM
CP329 = test system: CP329
How it was run: (§1)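 Three-day growth assay of blood-stage parasites in erythrocytes (0.3% parasitemia, 2.5% hematocrit) at 37 C, 5% CO2, quantified by SYBR Green DNA staining after overnight detergent lysis.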

DFO2036 = test system: DFO2036
How it was run: as §1

DIV14 = test system: DIV14
How it was run: as §1

DIV17 = test system: DIV17
How it was run: as §1

Dd2 = test system: Dd2
How it was run: as §1

FAB9 = test system: FAB9
How it was run: as §1

HB3 = test system: HB3
How it was run: as §1

JCK = test system: JCK
How it was run: as §1

N140 = test system: N140
How it was run: as §1

PC49 = test system: PC49
How it was run: as §1

CP335 = test system: CP335
How it was run: as §1

DIV30 = test system: DIV30
How it was run: as §1

ECU = test system: ECU
How it was run: as §1

P93_24 = test system: P93_24
How it was run: as §1

PAD = test system: PAD
How it was run: as §1

PC15 = test system: PC15
How it was run: as §1

PC26 = test system: PC26
How it was run: as §1

GB4 = test system: GB4
How it was run: as §1

ICS = test system: ICS
How it was run: as §1

P94_40 = test system: P94_40
How it was run: as §1

Measured: Potency
Potency is read from the fitted curve at half-maximal effect.

COc1ccc2c(c1)C13CCCC[C@@H]1C(C2)N(C)CC3 (stereo not given in full)
active: DIV14 2.69 µM | DIV17 3.01 µM | Dd2 5.62 µM | PC49 3.55 µM
inactive: CP329 | DFO2036 | FAB9 | HB3 | JCK | N140

Nc1ccc([As](=O)(O)O)cc1
not listed: Dd2 | GB4 | ICS | P94_40
inactive: all other assays above

CC(C)(C)NCC(O)c1ccccc1Cl (stereo not given)
inactive: CP329 | DFO2036 | FAB9 | JCK
active: DIV14 8.49 µM | DIV17 6.01 µM | Dd2 11.2 µM | GB4 13.5 µM | ICS 7.08 µM | P94_40 11.2 µM | PC49 12.6 µM

O=C1c2ccccc2C(=O)C1C(=O)C(c1ccccc1)c1ccccc1
not listed: GB4 | ICS
inactive: all other assays above

COC(=O)C(c1ccccc1)C1CCCCN1 (stereo not given)
not listed: DIV14 | DIV17 | Dd2 | PC49 | GB4
inactive: all other assays above

Oc1ccc(Cl)cc1
not listed: CP335
inactive: all other assays above

CC(C)c1cccc(C(C)C)c1O
not listed: CP329 | DIV14 | PC26 | GB4
inactive: all other assays above

CCOP(=S)(OCC)Oc1ccc2c(C)c(Cl)c(=O)oc2c1
active: P94_40 11.2 µM
not listed: CP329 | DFO2036 | N140 | CP335 | DIV30 | P93_24 | ICS
inactive: all other assays above

CC(C)NC(C)C
not listed: PC49 | CP335 | P94_40
inactive: all other assays above
